Source: PubChem (National Center for Advancing Translational Sciences (NCATS))
Gal4-VP16 FLuc: Gal4-VP16 reporter inhibition counter-screen; Potency, µM (highest dose often 53.6 µM), inactives show at the top dose activity, negative = inhibition, most hits filed as inhibitors; actives 3.5% (n = 310,000); Drosophila S2 Gal4-VP16 UAS-luciferase, luminescence, 20 h;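 note: Gal4-VP16 expression switched on by copper sulfate through the metallothionein promoter; % is set by controls: 0 for no effect and ±100 for the full control effect; nearly all actives have a fitted effect of over 50% in size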
uPA generation: blocks generation of uPA at the cell surface. cell surface uPA generation assay, qHTS. Potency, µM (series often up to 38.3 µM), for inactives: at the highest dose activity change, negative = inhibition, hits mostly inhibitors. actives 0.31% (n = 330,000); active = well fitted inhibition curve with a large enough effect; inconclusive = small, poorly fitted or top-dose-only effect; inactive = no such curve, though single readings can be large or run the other way; tested in mouse RAW 264.7 cells; note: % is set by controls: 0 for no effect and ±100 for the full control effect; nearly all actives have a fitted effect of over 55% in size
RORgamma inh: ROR gamma (mouse) transcription inhibition; actives 5.4% (n = 310,000); AID 2551; P51450; Drosophila S2 Gal4-RORgamma UAS-luciferase reporter, 20 h; Potency, µM (top dose mostly 53.6 µM), for inactives: at the top dose activity change, negative = inhibition, hits mostly inhibitors; note: % is set by controls: 0 for no effect and ±100 for the full control effect; nearly all actives have a fitted effect of over 60% in size
Target sequence (P51450 whole entry, looked up, the tested form may be a part): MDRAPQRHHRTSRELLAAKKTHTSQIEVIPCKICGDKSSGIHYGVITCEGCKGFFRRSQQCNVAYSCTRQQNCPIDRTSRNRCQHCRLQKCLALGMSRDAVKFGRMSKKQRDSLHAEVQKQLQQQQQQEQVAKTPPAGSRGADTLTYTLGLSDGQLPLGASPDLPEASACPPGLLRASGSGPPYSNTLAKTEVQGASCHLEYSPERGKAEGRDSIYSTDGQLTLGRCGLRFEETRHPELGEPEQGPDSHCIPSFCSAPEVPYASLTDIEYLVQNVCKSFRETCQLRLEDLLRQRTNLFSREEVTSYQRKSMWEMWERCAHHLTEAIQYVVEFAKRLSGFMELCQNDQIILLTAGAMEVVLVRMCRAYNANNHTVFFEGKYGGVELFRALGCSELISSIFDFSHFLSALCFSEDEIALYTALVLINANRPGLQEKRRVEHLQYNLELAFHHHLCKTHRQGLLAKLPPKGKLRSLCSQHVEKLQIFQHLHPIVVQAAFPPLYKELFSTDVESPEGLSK
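Stably transfected Drosophila Schneider cells are the test system, with ROR gamma fused to Gal4 and luciferase under UAS control; luminescence is read after 20 hr of 700 uM copper sulfate induction at ambient temperature.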
Mito fusion yeast: mitochondrial division inhibition or fusion activation; S. cerevisiae fusion-defective mutant growth rescue, CellTiterGlo 48 h; Potency, µM (highest dose often 46.1 µM), inactives show at the highest dose growth rescue (activation), usual class: activators; actives 0.23% (n = 320,000); AID 485298; note: % of control where 0% means no effect; nearly all actives have a fitted effect of over 45% in size
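S. cerevisiae fusion-defective temperature-sensitive mutants (e.g. fzo1-1, mgm1-5) grown 48 h at 37C in YPEG (ethanol/glycerol non-fermentable) medium with 23 nl compound per well; growth rescue read as CellTiterGlo luminescence.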
a7 integrin act: activates integrin-mediated alleviation for muscular dystrophy; alpha7betagal myoblasts, beta-gal FDG fluorescence, 48 h; Potency, µM (highest dose often 38.3 µM), inactives show at the highest dose activation, hits mostly activators; actives 0.064% (n = 350,000); AID 624291;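 note: 100% = response of the positive control SU9516; nearly all actives have a fitted effect of over 60% in size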
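alpha7betagal+/- myoblasts (passage 13, 250/well) treated 48 h at 37C with compounds at 1:260 dilution of DMSO stock. Lysed, then beta-galactosidase activity read as FDG fluorescence (ex 480/em 540) after 30 min, with pre-read for autofluorescence.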
Chronic BCR inh: inhibitors of chronic active B-cell receptor signaling; ABC-DLBCL IkBa-CBG/CBR reporter, luminescence ratio, 4 h; Potency, µM (series often up to 46.1 µM), for the others: top-dose activity change, negative = inhibition, actives largely listed as inhibitors; actives 0.05% (n = 340,000); AID 493014; active = well fitted inhibition curve with a large enough effect in the signal ratio, with a control signal flat, not every such curve was filed as active; inconclusive = small, poorly fitted or top-dose-only effect, or effect the other way, or a change in a side signal; the % refers to the signal ratio;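 note: plate controls were basal doxycycline-induced cells for no effect and cells given 10 µM MG132 for full effect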
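Compounds up to 46 uM were incubated four hours with TMD8 cells whose green CBG68 luciferase is fused to IkappaBalpha; red CBR luminescence normalised the signal, and concentration-effect curves were fitted to fusion, red and ratio data.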
The depositor's hits bear a star; ? = inconclusive; / = no result shown; [ ] = dose if it differs, or a comment. In the library only some 5.5% were active in any assay of this set; here they are far more common. Unless noted, calls come from the whole dose curve; as a rule, active = well fitted curve in the direction sought with a large enough effect; inconclusive = small, poorly fitted or top-dose-only effect, or another doubt; inactive = no such curve, though single readings can be large; an effect the other way counts as inactive or inconclusive. Potency is the fitted concentration of half-maximal effect.

SMILES	Gal4-VP16 FLuc	uPA generation	RORgamma inh	Mito fusion yeast	a7 integrin act	Chronic BCR inh
COc1cc(/C=C/c2ccc3c(Br)cc(Br)c(O)c3n2)ccc1O	0.32µM*	21%	0.4µM*	-2%	-66%	?
CCOC(=O)Cc1csc(NC(=S)NC(=O)c2ccccc2)n1	-94%	-5%	?	3%	13%	?
Cc1ccc(SCC(=O)Nc2cc(S(=O)(=O)N3CCCCC3)ccc2C)cc1	/	-3%	/	/	-8%	?
CC(C)c1ccccc1NC(=S)NCC1(N(C)C)CCCCC1	?	4%	16µM*	-16%	5%	-6%
CC1OC(n2cc(F)c(=O)[nH]c2=O)C(O)C1O (stereo not given)	-1%	/	-20%	/	/	/
CNC(=S)NN(c1ccccc1)c1ccccc1	?	/	18µM*	-7%	22%	-8%
Cc1cccc(C)c1N1C(=O)CC(N2CCSCC2)C1=O (stereo not given)	5%	-2%	3%	-16%	-15%	?
COc1cc(OC)c2cc(C(=O)N/N=C/c3ccccc3O)[nH]c2c1	5.6µM*	?	6.3µM*	0%	-29%	3%
N#CC(=C(O)COC(=O)CCCNC(=O)c1ccc(Cl)cc1)c1nc2ccccc2[nH]1	/	2%	/	/	0%	/
CC(C)Oc1ccc(C(=O)Nc2cccc(S(=O)(=O)N3CCCC3)c2)cc1	/	-6%	/	/	-54%	-4%
Cc1ccccc1N=Nc1c(O)[nH]c2ccccc12	/	-1%	/	/	6%	/
CC(C)NC(=S)N/N=C1\CCCCC1C1CCCCC1 (stereo not given)	3.5µM*	9%	1µM*	11%	14%[7.66 µM]	?
CC(C)C[C@H](NC(=O)[C@H](CCCCN)NC(=O)[C@H](CCCNC(=N)N)NC(=O)[C@H](C)NC(=O)[C@H](CO)NC(=O)[C@H](CCCCN)NC(=O)[C@H](CCCNC(=N)N)NC(=O)[C@H](C)NC(=O)CNC(=O)[C@@H](NC(=O)[C@H](Cc1ccccc1)NC(=O)CNC(=O)CNC(=O)[C@@H](N)Cc1ccccc1)[C@@H](C)O)C(=O)N[C@@H](C)C(=O)N[C@@H](CC(N)=O)C(=O)N[C@@H](CCC(N)=O)C(=O)O	-7%	/	15%	/	/	/
COc1ccc(-c2csc(NC(=S)NC(=O)c3cccs3)n2)cc1OC	14µM*	0%	4.5µM*	-5%	-17%	-12%
CCN(CC)S(=O)(=O)c1cccc(-c2n[nH]c(=S)n2C)c1	-4%[10 µM]	-2%	?	-2%	-1%	-11%
COc1ccccc1Oc1ccc(N2CC(C(=O)OCC(=O)c3ccccc3)CC2=O)cc1 (stereo not given)	-3%	3%	-15%	-5%	?	-1%
CC1=NN(C(=O)c2ccc(Cn3ccc([N+](=O)[O-])n3)cc2)C(O)(C(F)(F)F)C1 (stereo not given)	13µM*	-6%	10µM*	-9%	1%	1%
COCCNC(=O)C(=O)N/N=C/c1ccc(C(=O)OC)cc1	-11%	2%	0%	7%	3%	6%
CCOC(=O)CN1C(c2ccccc2O)Nc2ccc(Br)cc2C1c1ccccc1 (stereo not given)	7.1µM*	0%	-95%	3%	6%	?
CC(=O)NCCC(=O)Nc1sc2c(c1-c1nc3ccccc3[nH]1)CCCC2	1%	0%	-17%	0%	2%	15%
CC1=C(/C=C/C(C)=C\C=C\C(C)=C\C=C\C=C(C)\C=C\C=C(C)\C=C\C2=C(C)C[C@@H](O)CC2(C)C)C(C)(C)C[C@H](O)C1	-12%	/	?	/	/	/
O=C(N/N=C/c1ccccc1O)C1SCCCS1	5µM*	?	0.79µM*	-8%	-22%	?
COc1ccc(CCNC(=S)Nc2cccc(C)c2)cc1	10µM*	2%	7.1µM*	3%	-5%	?
CCC(=O)Nc1ccc(NC(=S)NC(=O)Cc2ccccc2)cc1	-8%	2%	-2%	-8%	25%	-2%
O=C(N/N=C/c1cc(Br)cs1)c1ccc2c(c1)OCCO2	?	-19%	11µM*	-5%	-3%	?
